Here are results for 61 compounds from PubChem BioAssay AID1259313 (Sanford-Burnham Center for Chemical Genomics, 2017).

The campaign covered roughly 340,000 compounds. About 8,500 (2.5%) were called active. For the sample, actives were picked, then their nearest neighbours and some compounds at random. Values without a mark were called inactive.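 Rule for the calls: active = melting temperature shift of at least 10% of the positive control shift, at one fixed dose; inactive = the rest.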

This experiment deals with Glutamate receptor ionotropic, NMDA 3A (GRIN3A) ligand-binding domain. Kind of experiment: binders of NR3A ligand-binding domain, primary screen, biophysical, differential scanning fluorimetry, uHTS (AID 1259313). The settings on record: NR3A LBD differential scanning fluorimetry, at 25 µM, active compounds read high, 0% = protein alone, 100% = glycine-bound protein. (In general: In DSF a fluorescence change marks the thermal transition of the protein.)
As for `CCCC(C)n1[nH]c(=O)c2c(C)cc(C)nc21` (stereo unspecified), the Tm shift relative to glycine control was -2.91%.

For the compound `O=C(N/N=C/c1ccc([N+](=O)[O-])o1)c1cn(-c2ccccc2)nc1-c1ccc(F)cc1`, the Tm shift relative to glycine control is 57.3% (active).

Turning to `CCN(c1ccccc1)S(=O)(=O)c1cccc(C(=O)NCc2ccccc2CN2CCOCC2)c1`, the Tm shift relative to glycine control was 2.34%.

Regarding `COC(=O)c1ccc(NC(=O)C23CC4CC(C2)CC(n2cnc(Cl)n2)(C4)C3)cc1`, the Tm shift relative to glycine control was -0.61%.

With `CCOc1ccc(NC(=O)CN(C)C(=O)COc2cccc(CC)c2)cc1OCC`, the Tm shift relative to glycine control is 3.14%.

Turning to `COc1ccc2[nH]cc(/C=C(/C#N)S(=O)(=O)c3ccccc3)c2c1`, the Tm shift relative to glycine control is 13.2% (active).

As for `Cc1c(/C=N\NC(=O)c2cc3ccccc3o2)c2ccccc2n1C`, the Tm shift relative to glycine control is 2.79%.

As to `CC(=O)c1cccc(NC(=S)N2CCCC2)c1`, the Tm shift relative to glycine control was 2.43%.

As for `Cc1nn(C)c(C)c1S(=O)(=O)N1CCc2ccccc21`, the Tm shift relative to glycine control is -0.32%.

For `O=C1NC(c2ccccc2)Cc2ccncc21` (stereo unspecified), the Tm shift relative to glycine control is 0.42%.

Consider `COc1cccc(NC(=O)C(Sc2nc3ccccc3c(=O)n2CC(C)C)c2ccccc2)c1` (stereo unspecified), for which the Tm shift relative to glycine control is 5.55%.

Consider `Cc1c(CC(=O)NCC(=O)NCC(=O)O)c(=O)oc2cc3oc4c(c3cc12)CCCC4`, for which the Tm shift relative to glycine control was 31.7% (active).

As for `O=C(Nc1cc(S(=O)(=O)N2CCOCC2)ccc1Cl)c1cc(=O)c2ccccc2o1`, the Tm shift relative to glycine control was 0.31%.

With `COc1ccc(Br)cc1CN(C)C(=O)C1CC(=O)N(C2CCCC2)C1` (stereo unspecified), the Tm shift relative to glycine control was -0.58%.

Take `COC(=O)C1CCN(C(=O)NC2CC(=O)N(c3ccc4c(c3)OCCO4)C2)CC1` (stereo unspecified): the Tm shift relative to glycine control was 0.42%.

For `COC(=O)C1CCN(C(=O)c2ccc3oc(Cc4ccc(Cl)cc4)nc3c2)CC1`, the Tm shift relative to glycine control was 0.94%.

With `O=C(Nc1ccccc1C(=O)N1CCOCC1)C1CCC(=O)N1C1CCCC1` (stereo unspecified), the Tm shift relative to glycine control was -0.29%.

Regarding `CCOc1cc(C=NNC(=O)CCCC(=O)NN=Cc2ccc(O)c(OCC)c2)ccc1O`, the Tm shift relative to glycine control was 1.26%.

Regarding `CCCCCCCCCCOC(=O)Cn1c(COc2cccc(OC)c2)[n+](C)c2ccccc21`, the Tm shift relative to glycine control is 17.8% (active).

Turning to `CN(C)c1nc(=Nc2cccc(Cl)c2)ss1`, the Tm shift relative to glycine control was -11%.

In the case of `C#CCNC(=O)C1=C[C@@H](c2ccccc2)[C@H](CCCO)[C@@H](OCC)O1`, the Tm shift relative to glycine control was -1.23%.

Consider `NNC(=O)CNC(c1ccccc1)c1cc(Cl)ccc1NC(=O)c1ccccc1` (stereo unspecified), for which the Tm shift relative to glycine control was 2.13%.

For the compound `CCOc1ccc2nc(/N=C/c3nc(-c4ccccc4)oc3O)sc2c1`, the Tm shift relative to glycine control is 38% (active).

As for `CC1CN(c2cc(=O)n(Cc3ccc(F)cc3)c(=O)[nH]2)CC(C)O1` (stereo unspecified), the Tm shift relative to glycine control was -2.45%.

Turning to `COc1ccc(-c2nn(-c3ccccc3)cc2C(=O)Nc2nccs2)cc1OC`, the Tm shift relative to glycine control is -1.92%.

As to `Cc1ccc(NC(=O)CCN2C(=O)c3ccccc3C2=O)cc1C`, the Tm shift relative to glycine control was -0.19%.

For the compound `O=C(c1cccc(Br)c1)N1CCN(C2=NS(=O)(=O)c3ccccc32)CC1`, the Tm shift relative to glycine control is -0.26%.

As for `CCOC(=O)[C@H]1[C@H]2COc3ccc(OC)cc3[C@@H]2N2C(=O)c3ccc(F)cc3NC(=O)[C@@]12C`, the Tm shift relative to glycine control was -0.63%.

Regarding `COc1ccccc1N(CCOc1ccccc1)S(=O)(=O)c1ccccc1`, the Tm shift relative to glycine control was 12.6% (active).

With `O=C(NCC1COc2ccccc2O1)C1(c2ccccc2)CCCC1` (stereo unspecified), the Tm shift relative to glycine control is -1.37%.

Turning to `CCCCCCC(O)(CCN1CCCCC1)c1ccccc1` (stereo unspecified), the Tm shift relative to glycine control is -3.65%.

On to `O=C(/C=C/c1ccc(F)cc1)Nc1cccc(S(=O)(=O)Nc2cccc(C(F)(F)F)c2)c1`, for which the Tm shift relative to glycine control was 1.46%.

Consider `COc1cc(NC(=O)CSC(=S)N2CCCC2)c(OC)cc1Cl`, for which the Tm shift relative to glycine control was -1.06%.

For `Clc1ccc(Nc2nc(-c3cccs3)cs2)nc1`, the Tm shift relative to glycine control was 23% (active).

For the compound `Cc1cccc(OCCC(=O)Nc2cc(S(=O)(=O)N3CCCCC3)ccc2N2CCOCC2)c1`, the Tm shift relative to glycine control was 6.71%.

In the case of `O=C(NCc1cccnc1)c1cccc(-c2cc3ccccc3oc2=O)c1`, the Tm shift relative to glycine control is -2.7%.

As for `COc1ccc(Br)cc1/C=N/Nc1ccc(Cl)c(C(=O)O)c1`, the Tm shift relative to glycine control was -7.4%.

With `CC(=O)c1ccc(NC(=O)CCNS(=O)(=O)c2cc(Br)cnc2N)cc1`, the Tm shift relative to glycine control is -12.8%.

On to `Cc1ccc(CN2CCC(N3CCC(C(=O)NCC4CCCO4)CC3)CC2)o1` (stereo unspecified), for which the Tm shift relative to glycine control is 0.34%.

Turning to `CCc1ccc(NC(=O)Cn2nnc(C(=O)NCc3ccc(OC)cc3)c2N)cc1`, the Tm shift relative to glycine control was 24.6% (active).

For the compound `CCc1cc(C(N)=O)c(NC(=O)c2ccc(OC)cc2)s1`, the Tm shift relative to glycine control is 12.6% (active).

In the case of `CN(c1ccccc1)S(=O)(=O)c1cc(C(=O)Nc2nc3ccccc3[nH]2)ccc1Cl`, the Tm shift relative to glycine control was -0.62%.

As for `CCN(CC(=O)Nc1cc(Cl)ccc1C)C(=O)CN1C(=O)NC2(CCCC2)C1=O`, the Tm shift relative to glycine control is 0.97%.

Take `COc1ccc(CCNC(=O)C(=O)Nc2ccc3nc4n(c(=O)c3c2)CCCCC4)cc1OC`: the Tm shift relative to glycine control was -0.47%.

On to `O=C(CCS(=O)(=O)c1ccc(Br)cc1)NCCc1ccc(Cl)cc1`, for which the Tm shift relative to glycine control was 0.18%.

In the case of `O=C(CSc1nc(O)c(Cc2ccccc2)c(=O)[nH]1)Nc1nc2c(s1)CCCC2`, the Tm shift relative to glycine control is 0.31%.

In the case of `CC(=O)c1ccc(NC(=O)Nc2ccc([N+](=O)[O-])cc2C)cc1`, the Tm shift relative to glycine control is 7.59%.

For the compound `O=C(NCc1ccccc1Cl)C1CCCN1S(=O)(=O)c1ccc(F)cc1` (stereo unspecified), the Tm shift relative to glycine control was 2.13%.

`O=C1c2ccccc2C(O)N1Cc1ccccc1Cl` (stereo unspecified): the Tm shift relative to glycine control was 12.8% (active).

As for `COc1ccc(CCNC(=O)CSCc2ccc(Br)cc2)cc1OC`, the Tm shift relative to glycine control was 0.53%.

As to `Oc1c(Br)cc(/C=N/NC(=S)NCC2CCCO2)cc1Br` (stereo unspecified), the Tm shift relative to glycine control was 1.71%.

On to `CCc1ccccc1NC(=O)c1cc(-c2ccc3c(c2)OCO3)on1`, for which the Tm shift relative to glycine control was 0.47%.

In the case of `CCC(C(=O)OCC(=O)Nc1ccccc1-c1ccccc1)c1ccccc1` (stereo unspecified), the Tm shift relative to glycine control was -2.7%.

Turning to `CCCc1cc(-c2nc(-c3ccc(C)cc3)cs2)ccn1`, the Tm shift relative to glycine control is -8.16%.

`CCN1CCN(c2nc(Nc3cc(OC)ccc3OC)nc(Nc3cc(OC)ccc3OC)n2)CC1`: the Tm shift relative to glycine control is -2.4%.

As to `CSCCC(NC(=O)c1ccccc1)C(=O)N1CCN(Cc2ccc(Cl)cc2)CC1` (stereo unspecified), the Tm shift relative to glycine control was 18.1% (active).

Take `CCCN1Cc2cccc(C(=O)Nc3ccc(S(=O)(=O)N4CCCCCC4)cc3)c2C1=O`: the Tm shift relative to glycine control was -5.76%.

Turning to `Cc1ccc(C(=O)OCC(=O)NC(=O)Cc2ccccc2)c(O)c1`, the Tm shift relative to glycine control is 0.78%.

As for `COc1ccc(C(CNC(=O)c2ccc(S(=O)(=O)Nc3ccccc3C)cc2)N2CCOCC2)cc1` (stereo unspecified), the Tm shift relative to glycine control was 2.35%.

As to `COc1ccc2c(c1)C(=O)CC(c1ccccc1)O2` (stereo unspecified), the Tm shift relative to glycine control is -1.87%.

Take `Cn1cc(Cl)c(C(=O)NNC(=S)Nc2cccc(Cl)c2)n1`: the Tm shift relative to glycine control is -11.3%.
